In the library only some 11% were active in any assay of this set; here they are far more common.
NIH3T3 tox: kills NIH 3T3 cells | NIH 3T3 viability, CellTiter-Glo ATP luminescence, 48-72 h | Potency, µM (top dose mostly 96.7 µM), for inactives: at the highest dose activity change, negative = cytotoxicity, usual class: inhibitors | 94,000 tested, 4.3% active | AID 1345082; active = well fitted curve in the direction sought with a large enough effect; inconclusive = small, poorly fitted or top-dose-only effect, or another doubt; inactive = no such curve, though single readings can be large; an effect the other way counts as inactive or inconclusive; also: % is scaled to controls: 0 for no effect and ±100 for the full control effect; nearly all actives have a fitted effect of over 55% in size
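Cytotoxicity is measured as loss of cellular ATP: NIH 3T3 cells (400/well) are exposed to compound for 48 or 72 hr at 37 °C, then CellTiter-Glo luminescence is imaged after 10 min at room temperature.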
FLuc inh: inhibitors of firefly (Photinus pyralis) luciferase | P08659 | Potency, µM (series often up to 115 µM), hits mostly inhibitors | purified P. pyralis luciferase, luminescence, biochemical | 76,000 tested, 2.5% active; active = well fitted curve in the direction sought with a large enough effect; inconclusive = small, poorly fitted or top-dose-only effect, or another doubt; inactive = no such curve, though single readings can be large; an effect the other way counts as inactive or inconclusive; also: % is scaled to controls: 0 for no effect and ±100 for the full control effect; nearly all actives have a fitted effect of over 65% in size
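Luminescence read by CCD imaging after purified firefly luciferase (10nM final) was added to substrate buffer holding 10uM D-luciferin and 10uM ATP, pH 7.5, pre-dosed with compound.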
HEK cytotox: HEK 293 cell cytotoxicity | AID 1345083 | Potency, µM (doses to about 115 µM), for the others: at the top dose activity change, negative = cytotoxicity, usual class: inhibitors | HEK 293 viability, ATP luminescence (CellTiter-Glo), 48-72 h | 94,000 tested, 6.6% active; active = well fitted curve in the direction sought with a large enough effect; inconclusive = small, poorly fitted or top-dose-only effect, or another doubt; inactive = no such curve, though single readings can be large; an effect the other way counts as inactive or inconclusive; also: % is scaled to controls: 0 for no effect and ±100 for the full control effect; nearly all actives have a fitted effect of over 60% in size
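HEK 293 cells seeded at 250 cells/well were exposed to compound for 48 or 72 hr at 37 degree Celsius. Viability taken as ATP content by CellTiter-Glo luminescence.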
hNpr1 antagonist: antagonists of human natriuretic peptide receptor Npr1 | 76,000 tested, 1.6% active | AID 1347048 | HEK293 hNpr1 GloSensor cGMP, ANP-stimulated luminescence | P16066 | Potency, µM (series often up to 46.3 µM), for inactives: at the highest dose activity change, negative = inhibition, usual class: inhibitors; also: % is scaled to controls: 0 for no effect and ±100 for the full control effect; nearly all actives have a fitted effect of over 60% in size
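HEK293 cells stably expressing human Npr1 and cGMP GloSensor pGS-40F, loaded 2 h with 2% GloSensor reagent, given compound 30 min at room temperature. Luminescence read before and 20 min after 0.1 nM hNppA.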
NPR1 antag cnf: confirmation of human Npr1 natriuretic peptide receptor antagonists; 1,400 tested, 76% active; shares compounds with hNpr1 antagonist; Potency, µM (top dose mostly 57.6 µM), without a hit: at the top dose activity change, negative = inhibition, hits mostly inhibitors; HEK293 hNpr1 cGMP GloSensor luminescence, ANP-stimulated; AID 1347044; also: nearly all actives have a fitted effect of over 70% in size
Npr2 selectivity: selectivity test of Npr1 antagonists against human Npr2; AID 1347046; 1,400 tested, 67% active; HEK293 hNpr2 GloSensor cGMP luminescence, CNP-stimulated; shares compounds with hNpr1 antagonist; Potency, µM (top dose mostly 57.6 µM), for the others: top-dose activity change, negative = inhibition, actives largely listed as inhibitors; also: nearly all actives have a fitted effect of over 70% in size
Target sequence (P20594 whole entry, looked up): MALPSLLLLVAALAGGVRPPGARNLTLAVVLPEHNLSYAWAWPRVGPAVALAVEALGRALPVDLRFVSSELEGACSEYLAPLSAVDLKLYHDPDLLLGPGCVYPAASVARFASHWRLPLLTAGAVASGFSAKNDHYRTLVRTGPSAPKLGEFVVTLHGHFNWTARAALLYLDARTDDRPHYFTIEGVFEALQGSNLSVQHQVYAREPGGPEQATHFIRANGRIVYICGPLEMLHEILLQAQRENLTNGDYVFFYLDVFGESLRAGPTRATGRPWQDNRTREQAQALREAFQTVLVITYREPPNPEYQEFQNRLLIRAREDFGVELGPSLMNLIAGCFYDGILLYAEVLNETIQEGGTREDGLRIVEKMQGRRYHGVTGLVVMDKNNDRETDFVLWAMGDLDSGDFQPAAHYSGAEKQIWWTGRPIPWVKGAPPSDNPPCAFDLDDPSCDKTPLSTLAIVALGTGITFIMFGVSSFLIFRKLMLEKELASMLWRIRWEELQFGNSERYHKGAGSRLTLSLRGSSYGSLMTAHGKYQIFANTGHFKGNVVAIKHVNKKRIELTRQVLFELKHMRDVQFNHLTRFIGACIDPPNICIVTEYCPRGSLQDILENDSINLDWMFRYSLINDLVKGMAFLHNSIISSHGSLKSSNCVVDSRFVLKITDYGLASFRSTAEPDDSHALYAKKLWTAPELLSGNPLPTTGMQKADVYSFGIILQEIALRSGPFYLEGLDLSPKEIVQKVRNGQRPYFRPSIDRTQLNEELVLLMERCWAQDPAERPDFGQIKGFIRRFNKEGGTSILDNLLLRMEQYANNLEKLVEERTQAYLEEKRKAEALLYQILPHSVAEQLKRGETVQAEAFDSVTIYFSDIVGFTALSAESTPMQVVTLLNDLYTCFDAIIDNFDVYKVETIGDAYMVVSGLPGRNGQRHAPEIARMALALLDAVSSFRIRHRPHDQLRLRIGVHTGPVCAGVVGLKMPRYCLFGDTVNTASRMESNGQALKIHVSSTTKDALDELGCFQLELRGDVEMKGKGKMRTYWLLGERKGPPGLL
FLuc inh counter: FLuc enzyme inhibition, Npr1 counter-screen; shares compounds with hNpr1 antagonist; purified FLuc enzyme, luminescence, Km substrate; Potency, µM (series often up to 57.6 µM), inactives show top-dose activity change, negative = inhibition, actives largely listed as inhibitors; 1,400 tested, 0.7% active; AID 1347047; active = well fitted curve in the direction sought with a large enough effect; inconclusive = small, poorly fitted or top-dose-only effect, or another doubt; inactive = no such curve, though single readings can be large; an effect the other way counts as inactive or inconclusive; also: 0% is about no effect
GloSensor ctrl: control cell line activity, Npr1 antagonist counter-screen; HEK293 GloSensor cGMP, SNP-stimulated, luminescence; Potency, µM (doses to about 57.6 µM), for inactives: top-dose activity change, negative = inhibition, actives largely listed as inhibitors; 1,400 tested, 69% active; shares compounds with hNpr1 antagonist; AID 1347051; also: % is scaled to controls: 0 for no effect and ±100 for the full control effect; nearly all actives have a fitted effect of over 70% in size
* = called active by the depositor; [ ] = another dose, or the depositor's remark. Unless noted, calls follow the shape of the full dose curve. Potency is read from the fitted curve at half-maximal effect.

What do the screens show for `O=C(NCc1ccc2c(c1)OCO2)[C@@H]1C[C@@H](c2ccc(F)cc2)N(CCOc2ccccc2)C1`?
NIH3T3 tox: inconclusive; FLuc inh: inactive; HEK cytotox: inactive; hNpr1 antagonist: -5%

How did CC1=NS(=O)(=O)N(C)C=C1C(=O)OCc1nc(-c2cccs2)no1 do in these assays?
NIH3T3 tox: -22%; FLuc inh: inactive; HEK cytotox: -27%; hNpr1 antagonist: inconclusive; NPR1 antag cnf: 24µM*; Npr2 selectivity: inconclusive; FLuc inh counter: -17%; GloSensor ctrl: 22µM*

How did CCC(=O)N1CCCC(c2nc(-c3ccc4nc[nH]c4c3)no2)C1 (stereo not drawn) do in these assays?
NIH3T3 tox: -27%; FLuc inh: inconclusive; HEK cytotox: -1%; hNpr1 antagonist: -7%

How did Cc1nn2c(c1-c1ccnn1C(C)C)N(Cc1ccc(C(=O)O)s1)CCC2 do in these assays?
NIH3T3 tox: 13µM*; FLuc inh: inactive; HEK cytotox: inconclusive; hNpr1 antagonist: 16µM*; NPR1 antag cnf: 11µM*; Npr2 selectivity: 11µM*; FLuc inh counter: 0%[86.2 µM]; GloSensor ctrl: 14µM*

What do the screens show for `Cc1nc(CN2C(=O)OC3(CCN(Cc4c[nH]c5ccccc45)CC3)C2(C)c2ccccc2)cs1` (stereo not drawn)?
NIH3T3 tox: 20µM*; FLuc inh: inactive; HEK cytotox: inconclusive; hNpr1 antagonist: -21%; NPR1 antag cnf: inconclusive; Npr2 selectivity: inconclusive; FLuc inh counter: 1%; GloSensor ctrl: 1%

What do the screens show for `O=C(NCc1ccccc1)c1ccc(-c2ccc(N3CCSCC3)nc2)cc1`?
NIH3T3 tox: inconclusive; FLuc inh: inactive; HEK cytotox: inconclusive; hNpr1 antagonist: -1%

How did COc1ccc(C2Cn3nnc(C(=O)N4CCN(C(=O)Cc5ccc(Cl)cc5)CC4)c3CO2)cc1 (stereo not drawn) do in these assays?
NIH3T3 tox: -19%; FLuc inh: inactive; HEK cytotox: -20%; hNpr1 antagonist: inconclusive; NPR1 antag cnf: 19µM*; Npr2 selectivity: inconclusive; FLuc inh counter: 2%; GloSensor ctrl: 22µM*

Results for CC1(C)[C@H](Cc2cc(CN3CCN(c4ccccc4)CC3)on2)C[C@@H]1NC(=O)NCc1ccccc1 ?
NIH3T3 tox: inconclusive; FLuc inh: inactive; HEK cytotox: 25µM*; hNpr1 antagonist: 11µM*; NPR1 antag cnf: 22µM*; Npr2 selectivity: inconclusive; FLuc inh counter: 7%; GloSensor ctrl: 17µM*

How did CCCNC(=O)N1CCC2(CC1)NCCc1c2[nH]c2ccccc12 do in these assays?
NIH3T3 tox: -27%; FLuc inh: inactive; HEK cytotox: inconclusive; hNpr1 antagonist: -1%

Results for OCC1CCCN(c2ccc(-c3nc(-c4cccc(C(F)(F)F)c4)no3)cn2)C1 (stereo not drawn) ?
NIH3T3 tox: inconclusive; FLuc inh: inactive; HEK cytotox: -29%; hNpr1 antagonist: 14µM*; NPR1 antag cnf: 14µM*; Npr2 selectivity: 17µM*; FLuc inh counter: inconclusive; GloSensor ctrl: 17µM*

What do the screens show for `CC(C)Oc1ccc(CNC(=O)c2cc3n(n2)CC(c2ccc(Cl)cc2)OC3)cc1` (stereo not drawn)?
NIH3T3 tox: inconclusive; FLuc inh: inactive; HEK cytotox: inconclusive; hNpr1 antagonist: inconclusive; NPR1 antag cnf: inconclusive; Npr2 selectivity: -22%; FLuc inh counter: 2%; GloSensor ctrl: -25%

How did O=c1[nH]c(N2CCOCC2)nc2c1CCN(Cc1cc(F)c(F)c(F)c1)CC2 do in these assays?
NIH3T3 tox: -7%; FLuc inh: inactive; HEK cytotox: -13%; hNpr1 antagonist: -12%

Results for COc1ccc(OC)c(CNC(=O)c2ccc(-c3ccc(N4CCSCC4)nc3)cc2)c1 ?
NIH3T3 tox: inconclusive; FLuc inh: inactive; HEK cytotox: inconclusive; hNpr1 antagonist: 7.1µM*; NPR1 antag cnf: 6.9µM*; Npr2 selectivity: 6.9µM*; FLuc inh counter: -21%; GloSensor ctrl: 6.1µM*

Results for COc1ccc(NC(=O)Cn2c(=O)n(-c3cccc(C)c3)c(=O)c3c2cc(C)n3C)c(OC)c1 ?
NIH3T3 tox: -9%; FLuc inh: inactive; HEK cytotox: -27%; hNpr1 antagonist: -8%

Results for COc1cccc(-c2cc(C(=O)NCCc3ccc(F)cc3)c3cnn(C)c3n2)c1 ?
NIH3T3 tox: -20%; HEK cytotox: inconclusive

What do the screens show for `OC1(c2csc(CN3CCc4ccccc4C3)n2)CCNCC1`?
NIH3T3 tox: inconclusive; FLuc inh: inactive; HEK cytotox: inconclusive; hNpr1 antagonist: -1%[70.6 µM]

What do the screens show for `CN1CCC(NC[C@H]2O[C@H](Cc3cc(-c4cccc(O)c4)on3)CC[C@@H]2O)CC1`?
NIH3T3 tox: -2%[174 µM]; FLuc inh: inactive; HEK cytotox: 0%[172 µM]; hNpr1 antagonist: inconclusive; NPR1 antag cnf: inconclusive; Npr2 selectivity: -27%[86.2 µM]; FLuc inh counter: -13%[86.2 µM]; GloSensor ctrl: inconclusive

What do the screens show for `O=C(c1cncc(Br)c1)N1CCN(c2ccnc3ccnn23)CC1`?
NIH3T3 tox: -3%; HEK cytotox: 3%

What do the screens show for `COc1cccc(C(=O)N2CCN(c3cc(-c4ccc(Cl)cc4)[nH]n3)CC2)c1OC`?
NIH3T3 tox: inconclusive; FLuc inh: inactive; HEK cytotox: inconclusive; hNpr1 antagonist: 11µM*; NPR1 antag cnf: 22µM*; Npr2 selectivity: 22µM*; FLuc inh counter: 4%; GloSensor ctrl: 17µM*

How did COc1cccc(NC(=O)c2cnc3c(c2)N(C(=O)Cc2ccc(C(C)C)cc2)CCC3)c1 do in these assays?
NIH3T3 tox: inconclusive; FLuc inh: inactive; HEK cytotox: 22µM*; hNpr1 antagonist: 11µM*; NPR1 antag cnf: 19µM*; Npr2 selectivity: 19µM*; FLuc inh counter: 0%; GloSensor ctrl: 17µM*

Results for CCCOc1ccccc1C(=O)N1CCc2onc(-c3ccccc3)c2C1 ?
NIH3T3 tox: inconclusive; FLuc inh: inactive; HEK cytotox: inconclusive; hNpr1 antagonist: inconclusive; NPR1 antag cnf: inconclusive; Npr2 selectivity: inconclusive; FLuc inh counter: 2%; GloSensor ctrl: -23%

Bioassay records: PubChem, National Center for Advancing Translational Sciences (NCATS)
